# Target: Solute carrier family 2, facilitated glucose transporter member 1 (Homo sapiens) (UniProt P11166)
# Experiment: ST_JUDE_LEISH: Cytotoxicity at 2uM final concentration against transgenic Leishmania Mexicana promastigotes LmGLUT1 that are glucose transport deficient and complemented with the human glucose transporter GLUT1. Activity is measured by DNA content using SYBR green in vitro
# Assay type: functional
# Solute carrier family 2, facilitated glucose transporter member 1 (Homo sapiens), sequence (P11166 whole entry): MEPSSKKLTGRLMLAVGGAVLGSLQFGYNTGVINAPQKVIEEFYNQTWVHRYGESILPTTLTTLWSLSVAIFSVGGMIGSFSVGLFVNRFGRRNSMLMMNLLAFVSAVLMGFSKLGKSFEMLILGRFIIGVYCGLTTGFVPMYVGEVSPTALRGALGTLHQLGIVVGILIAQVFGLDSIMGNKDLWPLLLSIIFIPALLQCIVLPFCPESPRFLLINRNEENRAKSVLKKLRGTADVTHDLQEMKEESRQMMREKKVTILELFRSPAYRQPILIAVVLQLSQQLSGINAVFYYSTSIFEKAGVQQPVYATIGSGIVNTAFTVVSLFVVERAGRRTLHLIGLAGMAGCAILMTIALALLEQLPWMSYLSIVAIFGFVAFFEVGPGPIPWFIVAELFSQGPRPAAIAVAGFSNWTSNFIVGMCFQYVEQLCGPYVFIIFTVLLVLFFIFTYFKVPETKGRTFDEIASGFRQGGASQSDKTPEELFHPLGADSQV
row,SMILES,inhibition
1,C=C[C@]1(C)C[C@@H](OC(=O)c2n[nH]c3ccccc3c2=O)[C@]2(C)[C@H](C)CC[C@]3(CCC(=O)[C@H]32)[C@@H](C)[C@@H]1O,5.34%
2,CN(C)C(CNC(=O)c1cc(-c2ccncc2)c(-c2ccc(NC(=O)Nc3cccc(F)c3)cc2)o1)c1ccccc1 (stereo not given),0.98%
3,CCc1cn(CCc2ccccc2)c2ccc(C(=O)N[C@@H](Cc3ccccc3)[C@H](O)CNC(C)(C)CCCC(C)C)cc12,-1.76%
4,COc1ccc(CCCCN2C(=O)C(c3ccccc3)(c3ccccc3)N=C2N)cc1,3.36%
5,S=C(NCCCCCN1CCC(c2c[nH]c3ccccc23)CC1)Nc1cc(Cl)cc(Cl)c1,0.38%
6,COc1ccc2[nH]c(C(=O)Nc3ccc4[nH]c(-c5ccccc5)nc4c3)cc2c1,4.44%
7,CCCCCCCCc1c(C)[nH]c(C)c(Cl)c1=O,0.5%
8,CCOc1cc(C(=O)N[C@@H](Cc2ccccc2)[C@H](O)CNCc2cc(OC)cc(OC)c2)cc(N2CCCC2=O)c1,9.97%
9,Cc1ccc(NC(=O)c2ccc(NCCCN(C)Cc3ccccc3)c([N+](=O)[O-])c2)cc1F,8.67%
10,Cc1onc(-c2c(F)cccc2Cl)c1C(=O)Nc1ccccc1I,2.35%
11,COc1ccc(NC(=O)CSc2nc(-c3ccccc3Cl)ns2)cc1OC,-0.51%
12,Cc1cc(O)c(CNC2CCCCC2)cc1C,1.17%
13,CC(CN1CCN(C)CC1)C(=O)Nc1cccc(-c2ccc(-c3nc4cc(F)ccc4[nH]3)cc2)c1 (stereo not given),4.67%
14,CCc1cn2c3c(cc(C(=O)N[C@@H](Cc4ccccc4)[C@H](O)CNCc4ccccc4)cc13)N(C)S(=O)(=O)CC2,-0.83%
15,COc1ccc(C2CC(=O)C3=C(C2)NC(C)=C(C(=O)OC(C)C)C3c2ccccc2F)cc1OC (stereo not given),13.6%
16,CC(=NNC(N)=O)C1=C(O)C(c2ccccc2)N(C2CCCCC2)C1=O (stereo not given),-0.44%
17,COc1ccc2[nH]cc(C3CCN(CCC4CCN(C(=O)/C=C/c5ccc(Cl)c(Cl)c5)CC4)CC3)c2c1,2.88%
18,O=c1ccc2ccc(O)c(O)c2o1,7.05%
19,Cc1ccc(C2=NNC3(S2)C(=O)N(C)c2ccccc23)cc1 (stereo not given),5.66%
20,COc1cccc(CN2CCCC(CCC(=O)Nc3ccc(C(F)(F)F)cc3)C2)c1O (stereo not given),1.04%
21,CCN(CC)CCN(Cc1ccc(-c2ccc(C(F)(F)F)cc2)cc1)C(=O)Cn1c(SCc2ccc(F)cc2)nc(=O)c2sccc21,5.28%
22,CC(C)CCOc1ccc(NC(=O)c2cccs2)cc1,4.93%
23,O=C(Nc1ccc2c(ccn2C2CCCN(Cc3cc(F)cc(F)c3F)CC2)c1)c1ccco1 (stereo not given),1.97%
24,COc1cccc(C2C(C(=O)Nc3ccccc3)=C(C)N=c3sc(=Cc4ccc(O)cc4)c(=O)n32)c1 (stereo not given),19.2%
25,CN(C)S(=O)(=O)n1ccc2c3c(N)nc(N)nc3ccc21,44.3%

# Target: Hexose transporter 1 (Plasmodium falciparum) (UniProt O97467)
# Experiment: ST_JUDE_LEISH: Cytotoxicity at 2uM final concentration against transgenic Leishmania Mexicana promastigotes LmPfHT that are glucose transport deficient and complemented with the Plasmodium falciparum hexose transporter. Activity is measured by DNA content using SYBR green in vitro
# Assay type: functional
row,SMILES,inhibition
1,O=C(Nc1cccc(F)c1)c1ccc(C(=O)NC2CCN(CC3CCCCC3)C2)cc1 (stereo not given),9.73%
2,Cc1ccccc1C1CCN(C2CCC(NC(=O)/C=C/c3cccc(C(F)(F)F)c3)CC2)CC1 (stereo not given),0.37%
3,COc1cc(CCNCC(O)c2ccc([N+](=O)[O-])c(OCc3ccccc3)c2)cc(OC)c1OC (stereo not given),1.28%
4,CCC(C)NC(=O)CN1CN(c2ccccc2)C2(CCN(C(=O)c3ccc(C(C)(C)C)cc3)CC2)C1=O (stereo not given),2.77%
5,Cc1ccccc1C1CCN(C2CCC(NC(=O)/C=C/c3cc(F)ccc3F)CC2)CC1 (stereo not given),2.73%
6,C=CCn1c(Sc2ccc(C#N)c([N+](=O)[O-])c2)nnc1-c1cccc(Cl)c1,-0.51%
7,Cc1nc(-c2nc(N3CCC(O)CC3)ncc2-c2ccsc2)sc1C,-1.39%
8,NC1CCN(Cc2cccc(-c3ccc(-c4nc5ccccc5[nH]4)s3)c2)C1 (stereo not given),2.41%
9,CC(CCON1C(N)=NC(N)=NC1(C)C)c1ccc(Cl)cc1 (stereo not given),29.5%
10,COc1ccc(-c2cncc3ccc(C(=O)NCCCn4ccnc4)nc23)cc1,8.66%
11,O=C1CSc2ccc(CNC3CCN(CCc4c(Cl)cnc5ccc(F)cc45)CC3)nc2N1,1.12%
12,Cc1sc2nc(CSc3ccccc3)nc(N3CCN(CC(=O)N4CCCC4)CC3)c2c1C,5.88%
13,CCCC(C)Nc1nc(C)cc(N[C@@H](CC(C)C)C(=O)NCCOc2ccccc2)n1 (stereo not given in full),17%
14,CCOc1ccccc1C(=O)N1CCc2cc3nccc(N4CCN5CCC[C@H]5C4)c3cc21,-0.67%
15,O=C(/C=C/c1ccc(Cl)c(Cl)c1)NCCCCCN1CCC(NC(=O)Nc2ccc([N+](=O)[O-])cc2)CC1,1.11%
16,C=C[C@]1(C)C[C@@H](OC(=O)c2n[nH]c3ccccc3c2=O)[C@]2(C)[C@H](C)CC[C@]3(CCC(=O)[C@H]32)[C@@H](C)[C@@H]1O,0.28%
17,CN(C)C(CNC(=O)c1cc(-c2ccncc2)c(-c2ccc(NC(=O)Nc3cccc(F)c3)cc2)o1)c1ccccc1 (stereo not given),0.71%
18,CCc1cn(CCc2ccccc2)c2ccc(C(=O)N[C@@H](Cc3ccccc3)[C@H](O)CNC(C)(C)CCCC(C)C)cc12,-1.07%
19,COc1ccc(CCCCN2C(=O)C(c3ccccc3)(c3ccccc3)N=C2N)cc1,4.05%
20,S=C(NCCCCCN1CCC(c2c[nH]c3ccccc23)CC1)Nc1cc(Cl)cc(Cl)c1,-0.55%

row,SMILES,inhibition
1,COc1ccc2[nH]c(C(=O)Nc3ccc4[nH]c(-c5ccccc5)nc4c3)cc2c1,2.1%
2,CCCCCCCCc1c(C)[nH]c(C)c(Cl)c1=O,0.28%
3,CCOc1cc(C(=O)N[C@@H](Cc2ccccc2)[C@H](O)CNCc2cc(OC)cc(OC)c2)cc(N2CCCC2=O)c1,8.91%
4,Cc1ccc(NC(=O)c2ccc(NCCCN(C)Cc3ccccc3)c([N+](=O)[O-])c2)cc1F,3.73%
5,Cc1onc(-c2c(F)cccc2Cl)c1C(=O)Nc1ccccc1I,2.24%
6,COc1ccc(NC(=O)CSc2nc(-c3ccccc3Cl)ns2)cc1OC,-0.5%
7,Cc1cc(O)c(CNC2CCCCC2)cc1C,1.33%
8,CC(CN1CCN(C)CC1)C(=O)Nc1cccc(-c2ccc(-c3nc4cc(F)ccc4[nH]3)cc2)c1 (stereo not given),3.13%
9,CCc1cn2c3c(cc(C(=O)N[C@@H](Cc4ccccc4)[C@H](O)CNCc4ccccc4)cc13)N(C)S(=O)(=O)CC2,-0.74%
10,COc1ccc(C2CC(=O)C3=C(C2)NC(C)=C(C(=O)OC(C)C)C3c2ccccc2F)cc1OC (stereo not given),2.16%
11,CC(=NNC(N)=O)C1=C(O)C(c2ccccc2)N(C2CCCCC2)C1=O (stereo not given),-0.08%
12,COc1ccc2[nH]cc(C3CCN(CCC4CCN(C(=O)/C=C/c5ccc(Cl)c(Cl)c5)CC4)CC3)c2c1,1.24%
13,O=c1ccc2ccc(O)c(O)c2o1,5%
14,Cc1ccc(C2=NNC3(S2)C(=O)N(C)c2ccccc23)cc1 (stereo not given),8.24%
15,COc1cccc(CN2CCCC(CCC(=O)Nc3ccc(C(F)(F)F)cc3)C2)c1O (stereo not given),2.12%
16,CCN(CC)CCN(Cc1ccc(-c2ccc(C(F)(F)F)cc2)cc1)C(=O)Cn1c(SCc2ccc(F)cc2)nc(=O)c2sccc21,2.81%
17,CC(C)CCOc1ccc(NC(=O)c2cccs2)cc1,5.81%
18,O=C(Nc1ccc2c(ccn2C2CCCN(Cc3cc(F)cc(F)c3F)CC2)c1)c1ccco1 (stereo not given),-3.49%
19,COc1cccc(C2C(C(=O)Nc3ccccc3)=C(C)N=c3sc(=Cc4ccc(O)cc4)c(=O)n32)c1 (stereo not given),27.8%
20,CN(C)S(=O)(=O)n1ccc2c3c(N)nc(N)nc3ccc21,46.3%
